Six1-Eya2 inh = blocks human Six1 binding to Eya2 | 0.56% of 360,000 active | activity change, % (test concentration not listed) | Q15475+O00167 | AlphaScreen GST-Six1/His-Eya2 binding, biochemical; hits give low values | AID 651725; in the data active means activity change below about -65%; inconclusive means mostly about -30% to -63%
Target sequence (O00167 whole entry, looked up): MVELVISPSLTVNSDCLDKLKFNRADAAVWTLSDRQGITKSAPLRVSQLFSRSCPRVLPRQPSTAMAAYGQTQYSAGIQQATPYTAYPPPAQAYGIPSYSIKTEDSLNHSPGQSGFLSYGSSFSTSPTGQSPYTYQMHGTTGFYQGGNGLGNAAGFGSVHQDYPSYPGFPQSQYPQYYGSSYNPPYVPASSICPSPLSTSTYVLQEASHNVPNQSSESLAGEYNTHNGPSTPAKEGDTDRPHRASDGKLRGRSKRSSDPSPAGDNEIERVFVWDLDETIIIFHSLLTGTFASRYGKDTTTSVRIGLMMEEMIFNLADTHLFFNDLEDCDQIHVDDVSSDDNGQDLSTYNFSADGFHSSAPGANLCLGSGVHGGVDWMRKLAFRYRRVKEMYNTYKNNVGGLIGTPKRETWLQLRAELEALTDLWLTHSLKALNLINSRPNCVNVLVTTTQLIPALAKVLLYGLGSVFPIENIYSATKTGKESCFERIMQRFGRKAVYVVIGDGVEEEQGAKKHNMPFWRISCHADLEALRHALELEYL
Target sequence (Q15475 whole entry, looked up): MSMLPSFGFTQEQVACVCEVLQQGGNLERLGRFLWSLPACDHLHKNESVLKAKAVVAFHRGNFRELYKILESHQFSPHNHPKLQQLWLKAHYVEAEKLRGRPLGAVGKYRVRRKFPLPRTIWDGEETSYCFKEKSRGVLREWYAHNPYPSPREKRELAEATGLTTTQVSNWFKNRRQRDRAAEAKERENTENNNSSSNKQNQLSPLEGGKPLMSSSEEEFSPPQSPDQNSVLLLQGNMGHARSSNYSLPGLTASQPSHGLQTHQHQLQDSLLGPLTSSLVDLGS
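Compounds are tested against tagged Six1 and Eya2 proteins bridged by glutathione donor and nickel acceptor beads; after a one-hour incubation at 37 °C without light, AlphaScreen emission is recorded.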
IL1B secr inh = blocks inflammasome-driven IL-1 beta release | AID 743279 | 4.7% of 360,000 active | activity change, % at 57.5 µM | THP-1 LPS/ATP IL-1B secretion, AlphaLISA, 16 h; hits give low values; in the data active means activity change below about -50%; inconclusive means mostly about -30% to -49%
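THP-1 cells pretreated 1 hr with compounds (up to 57.5 uM final), then stimulated with LPS (250 ng/mL final) plus ATP (1.25 mM final); secreted IL-1B measured by AlphaLISA after 16 hr, decreased signal indicating inhibition.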
TDP1 cell CPT = DT40-hTDP1 cell growth loss with CPT; chicken DT40 Tdp1-/-;hTDP1 cells + 20 nM CPT, ATP luminescence, 48 h; Potency, µM (titrated, usually from 46.2 µM), actives largely listed as inhibitors; 12% of 420,000 active; further: nearly all actives have a fitted effect of over 55% in size
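Cell growth measured by CellTiter-Glo luminescence after a minimum 48 h, 37 C compound exposure with 20 nM CPT in Tdp1-knockout DT40 cells stably expressing hTDP1, seeded 400/well; qHTS titration format.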
CtBP-E1A blk = inhibitors of CtBP/E1A interaction. AlphaScreen GST-E1A/His-CtBP binding, 1536-well; hits give low values. activity change, % (no concentration beside the values). 0.49% of 340,000 active; in the data active means activity change below about -65%; inconclusive means mostly about -30% to -63%
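GST-E1A and His-tagged CtBP (125 nM each as 5X stock) were preincubated with pin-transferred compound for 2 h at 37 °C in the dark, then glutathione donor and nickel acceptor beads were added for 1 h before AlphaScreen reading.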
TDP1 cell noCPT = qHTS for Inhibitors of human tyrosyl-DNA phosphodiesterase 1 (TDP1): qHTS in cells in absence of CPT. DT40 Tdp1-/- hTDP1 cells, no CPT, ATP luminescence, 48 h. Potency, µM (highest dose often 46.2 µM), usual class: inhibitors. 15% of 420,000 active. AID 686978, 2013; further: nearly all actives have a fitted effect of over 55% in size
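DT40 Tdp1-/-;hTDP1 cells, no CPT (DMSO vehicle only), 400 cells/well; compounds pin-transferred; ≥48 hr, 37 °C; CellTiter-Glo 30 min RT dark, luminescence read.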
TDP1 inh = blocks human tyrosyl-DNA phosphodiesterase 1 | Q9NUW8 | recombinant TDP1, AlphaScreen DNA substrate cleavage | Potency, µM (titrated, usually from 130 µM), most hits filed as inhibitors | 0.28% of 350,000 active | AID 485290; further: nearly all actives have a fitted effect of over 40% in size
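Signal: AlphaScreen proximity between streptavidin donor and anti-FITC acceptor beads on intact substrate. Reaction: Tdp1 1 nM, substrate 15 nM final, 5 min RT after 15 min compound preincubation.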
Numbers stand for hits; – = inactive; ? = inconclusive; · = no result shown; [ ] = another dose, or the depositor's remark. Rows were chosen to be rich in hits. Some 18% of all compounds tested hit in one or more screens of this group. Unless noted, the call rests on the fitted dose curve; in most records, active means well fitted curve in the direction sought with a large enough effect; inconclusive means small, poorly fitted or top-dose-only effect, or another doubt; inactive means no such curve, though single readings can be large; an effect the other way counts as inactive or inconclusive.

SMILES | Six1-Eya2 inh | IL1B secr inh | TDP1 cell CPT | CtBP-E1A blk | TDP1 cell noCPT | TDP1 inh
Nc1cc(S(=O)(=O)c2ccc(N3CCCCC3)c(N)c2)ccc1N1CCCCC1 | – | – | 9.2µM | – | 11.6µM | ·
NS(=O)(=O)c1ccc(N/C=C\C(=O)c2ccncc2)cc1 | – | – | – | – | – | –
COc1ccc(OC(=O)c2nc(SCc3ccc(C)cc3)ncc2Cl)cc1 | · | · | ? | · | – | –
NC(=S)N/N=C/c1c(O)c(Br)cc2oc3c(c12)CCCC3 | – | – | 5.2µM | – | 5.2µM | –
Cc1cc(N2CCCC2)ccc1NC(=O)CN1C(=O)NC2(CCCCC2)C1=O | – | – | – | – | – | –[0.505 µM]
COc1ccc(CCNC(=O)c2cc3c(s2)-c2ccccc2OC3)cc1OC | · | · | ? | · | 12µM | ?
CCCc1cc(=O)n2nc(N3CCC(C(=O)N4CCN(c5cccc(OC)c5)CC4)CC3)sc2n1 | – | ? | 11.6µM | – | 5.8µM | –
COc1ccc2c(C)cc(SCC(=O)NCCN3C(=O)CSC3=O)nc2c1 | – | – | – | – | – | –
CC(=O)c1ccc(OCCCC(=O)NNC(=O)c2ccccn2)cc1 | ? | – | ? | -70.2 | 14.6µM | –
Cc1cc(C)cc(NC(=O)Cn2nnc(C(=O)NCc3ccc(F)cc3)c2N)c1 | – | – | 21µM | – | ? | –
O=C(Nc1nccs1)c1cccc2ccccc12 | – | – | – | – | – | ·
CN(C)S(=O)(=O)c1ccc2c(c1)C(=O)c1cc(S(=O)(=O)N(C)C)ccc1CC2 | · | · | · | · | · | –
C[C@H]1CN(S(=O)(=O)C(C)(C)C)[C@H](CCO)/C1=C\c1ccccc1 | – | – | – | – | – | ·
COCCN(CCOC)c1nc(-c2ccc([N+](=O)[O-])cc2)nc2ccccc12 | – | – | 0.581µM | · | 6.51µM | ·
COc1ccc(CN2CC(=O)N3[C@H]4c5ccccc5OC[C@@H]4[C@H](c4ccccc4)[C@]3(C)C2=O)cc1 | – | – | ? | – | 16.4µM | –
Cc1n[nH]c(C)c1S(=O)(=O)N(CC(=O)NCc1ccccc1Cl)c1ccc(C(C)C)cc1 | · | · | ? | · | 16µM | –
CCOc1ccc(NC(=O)c2cc3cc4cc(OC)ccc4nc3s2)cc1 | · | · | – | · | 4.6µM | –
CCn1c(=O)c2cc(C(=O)NCCCN(C)Cc3ccccc3)sc2c2ccccc21 | · | · | ? | · | ? | –
O=C(N/N=C/c1cccs1)c1cc(-c2cccc3ccccc23)n[nH]1 | – | -52 | ? | · | ? | –
COc1ccccc1N1CCN(C(=O)CNS(=O)(=O)c2ccc(Br)s2)CC1 | – | – | ? | – | ? | –
O=C(Nc1ccc(Cl)cc1)OCCN1CCOCC1 | – | – | – | – | – | ·
COC(=O)c1cc(=O)nc(NN=Cc2ccc(OC)cc2)s1 | – | – | – | – | – | ·
CC1=Nc2cc(C(=O)NCCN3CCOCC3)ccc2Sc2c(C)ccc(C)c21 | – | – | 16µM | · | 13µM | –
COc1ccc(NC(=O)C[C@H]2C(=O)N(Cc3ccccc3)C[C@@H]2Cc2ccccc2)cc1 | – | ? | 18µM | – | ? | ·
COc1ccc(CNC(=O)[C@@H]2CC=C[C@@H]3CCN(Cc4ccc(OC)c(OC)c4)C(=O)[C@@H]32)cc1 | · | · | – | · | – | ·
SMILES | Six1-Eya2 inh | IL1B secr inh | TDP1 cell CPT | CtBP-E1A blk | TDP1 cell noCPT | TDP1 inh
C=C(C(=O)O)c1ccc2ccccc2c1 | · | · | – | · | – | ·
c1nc2ccc(Cc3ccc4nc[nH]c4c3)cc2[nH]1 | – | – | – | · | ? | –
COc1cccc(NC(=O)CN2C(=O)CSc3ccc(S(=O)(=O)N4CCC(C)CC4)cc32)c1 | – | -89.0 | ? | – | ? | –
COc1cc(OC)c(OC)cc1/C=C/c1nc2cc3ccccc3cc2c(=O)n1-c1ccc(Cl)cc1 | · | · | 13µM | · | 16µM | –
O=[N+]([O-])c1ccc(/C=C/c2ccnc3ccccc23)c([N+](=O)[O-])c1 | · | · | 35µM | · | 20µM | ·
COc1ccccc1-c1cc(=O)c2c(O)ccc([N+](=O)[O-])c2o1 | – | – | 3.7µM | – | 5.2µM | ·
COc1ccccc1Nc1nc(-c2sc(NC(=O)c3ccco3)nc2C)cs1 | – | – | 16.4µM | – | 14.6µM | –
O=C(CC(=O)c1ccccc1)Nc1cc([N+](=O)[O-])ccc1Cl | – | – | – | – | – | ·
COc1ccc(C(=O)Nc2ccc(S(=O)(=O)Nc3nccc(C)n3)cc2)cc1[N+](=O)[O-] | – | – | – | · | – | ·
CCOC(=O)C1(CCOc2ccccc2)CCN(Cc2ccc3c(c2)OCCO3)CC1 | – | -88 | ? | – | ? | ·
CCCCOc1ccc(C(=O)Oc2ccc(C)nc2)cc1 | – | – | – | – | – | –
O=S(=O)(Nc1ccc2nc(-c3ccc(Br)o3)[nH]c2c1)c1ccccc1 | · | · | · | · | · | –
CC1(c2ccc(Cl)cc2)NC(=O)N(CC(=O)NC2CCCCC2)C1=O (centres undefined) | – | – | – | – | ? | –
C=CC[C@@H](CC(=O)N[C@H](CO)Cc1ccccc1)C(=O)N[C@H](COC(=O)[C@@H](CC=C)Cc1ccc(F)cc1)Cc1c[nH]c2ccccc12 | – | ? | 13µM | · | 18.4µM | –
O=C(c1ccc(C(F)(F)F)cc1)C1CCCN(C(=O)CCn2cncn2)C1 (centres undefined) | – | – | – | – | – | –
